Assay outcomes from PubChem.
EPAC2 antag: validation of human EPAC2 antagonists. EPAC2 Rap1B BODIPY-GDP exchange, fluorescence. Potency, µM (doses to about 112 µM), for the others: at the top dose activity, negative = inhibition, actives largely listed as inhibitors. actives 1.7% (n = 16,000). AID 1645886;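 note: 100% = activation by cAMP agonist control; nearly all actives have a fitted effect of over 40% in size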
Target sequence (Q8WZA2 whole entry, looked up): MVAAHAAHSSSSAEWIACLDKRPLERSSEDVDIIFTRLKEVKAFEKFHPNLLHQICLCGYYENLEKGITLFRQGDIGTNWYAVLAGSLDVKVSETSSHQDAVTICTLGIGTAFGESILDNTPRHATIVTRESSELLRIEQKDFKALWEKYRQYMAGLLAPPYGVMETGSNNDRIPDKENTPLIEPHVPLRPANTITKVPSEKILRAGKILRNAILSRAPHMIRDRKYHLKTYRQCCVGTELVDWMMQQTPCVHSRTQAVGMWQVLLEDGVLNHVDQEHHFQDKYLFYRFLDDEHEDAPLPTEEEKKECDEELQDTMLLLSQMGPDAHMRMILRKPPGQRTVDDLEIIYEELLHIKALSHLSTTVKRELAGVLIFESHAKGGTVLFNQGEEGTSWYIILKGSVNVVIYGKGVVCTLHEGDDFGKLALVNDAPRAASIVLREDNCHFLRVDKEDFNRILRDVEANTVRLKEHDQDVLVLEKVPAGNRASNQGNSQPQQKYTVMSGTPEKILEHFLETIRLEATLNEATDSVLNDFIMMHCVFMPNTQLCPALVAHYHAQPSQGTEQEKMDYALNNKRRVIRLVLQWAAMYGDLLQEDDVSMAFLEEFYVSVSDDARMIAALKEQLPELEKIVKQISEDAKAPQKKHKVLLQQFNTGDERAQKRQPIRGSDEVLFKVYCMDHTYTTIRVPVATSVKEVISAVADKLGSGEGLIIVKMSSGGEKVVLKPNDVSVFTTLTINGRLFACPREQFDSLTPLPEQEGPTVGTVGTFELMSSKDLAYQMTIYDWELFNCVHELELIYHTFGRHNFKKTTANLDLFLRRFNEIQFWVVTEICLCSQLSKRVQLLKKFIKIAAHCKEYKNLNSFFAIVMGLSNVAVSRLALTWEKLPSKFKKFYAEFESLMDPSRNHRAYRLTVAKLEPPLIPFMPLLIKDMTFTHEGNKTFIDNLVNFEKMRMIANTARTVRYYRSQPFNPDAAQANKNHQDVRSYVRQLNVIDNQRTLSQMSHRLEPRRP
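Fluorescent exchange read-out: 100 nM EPAC2 with 250 nM RAP1B–BODIPY-GDP and 50 uM GDP; BODIPY-GDP release lowers fluorescence. Read at 480/540 nm every 5 min for 30 min at room temperature; normalized to 6.5 mM cAMP.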
EPAC1 ag val: validation of human EPAC1 agonists. EPAC1 Rap1b BODIPY-GDP exchange, fluorescence. Potency, µM, inactives show max response, positive = active, most hits filed as activators. O95398. actives 1% (n = 16,000); note: nearly all actives have a fitted effect of over 70% in size
Active calls of the source: *; i = inactive; ? = inconclusive; ! = not active in a repeat; [ ] = remark or other dose. Sampled rows, rich in hits. Any-hit rate of the full collection: about 2.9%. Calls come from the whole dose curve; as a rule, active = well fitted curve in the direction sought with a large enough effect; inconclusive = small, poorly fitted or top-dose-only effect, or another doubt; inactive = no such curve, though single readings can be large; an effect the other way counts as inactive or inconclusive. Unless noted, % is set by controls: 0 for no effect and ±100 for the full control effect; potency is the fitted concentration of half-maximal effect.

SMILES | EPAC2 antag | EPAC1 ag val
CC(C)C[C@@H]1NC(=O)[C@H](CCCN)NC(=O)[C@H](C(C)C)NC(=O)[C@@H]2CCCN2C(=O)[C@@H](Cc2ccccc2)NC(=O)[C@H](CC(C)C)NC(=O)[C@H](CCCN)NC(=O)[C@H](C(C)C)NC(=O)[C@@H]2CCCN2C(=O)[C@@H](Cc2ccccc2)NC1=O | ? | -38.2%
CCCN=C(N)NCCC[C@H](N)C(=O)O | -23.0% | -1.9%
C=C(c1ccc2ccccc2n1)c1cccs1 | ? | -1.6%
NCCC(=O)[N-][C@@H](Cc1cnc[nH]1)C(=O)O.[Zn] | 30.5% | 16.9%
CC1(C)CC[C@]2(C(=O)O)CC[C@@]3(C)C(=CCC4[C@@]5(C)CCC(O)C(C)(C)C5CC[C@@]43C)C2C1 (stereo partly specified) | -14.1% | -49.8%
O=C1O/C(=C/Br)CCC1c1cccc2ccccc12 (stereo unspecified) | 3.98µM* | -0.8%
COc1cc([C@@H]2c3cc4c(cc3C(O[C@@H]3O[C@@H]5CO[C@@H](C)O[C@H]5[C@H](O)[C@H]3O)C3COC(=O)[C@@H]32)OCO4)cc(OC)c1OP(=O)(O)O (stereo partly specified) | 20.0% | -3.1%
COc1ccc(CN2CCC3(CC2)c2ccccc2[C@@H](NC(=O)c2ccccc2OC)[C@@H]3O)cc1O | 4.4% | -14.1%
C=C1CC[C@H](O)CC1=C/C=C1\CCC[C@]2(C)[C@@H]([C@H](C)CC[C@@H](O)C(C)(C)O)CC[C@@H]12 | -26.7% | -7.5%
O=C1OC2(c3ccccc31)c1cc(I)c(O)c(I)c1Oc1c2cc(I)c(O)c1I | i | 31.6µM*
O=C(Nc1ccc(C(=O)Nc2ccc(C(=O)Nc3ccc(S(=O)(=O)O)c4cc(S(=O)(=O)O)cc(S(=O)(=O)O)c34)cc2)cc1)Nc1ccc(C(=O)Nc2ccc(C(=O)Nc3ccc(S(=O)(=O)O)c4cc(S(=O)(=O)O)cc(S(=O)(=O)O)c34)cc2)cc1 | 22.4µM* | -8.6%
O=C(CO)[C@@H](O)[C@H](O)[C@@H](O)C(=O)O | -2.6% | 0.7%
CCOC(=O)C1=C(C)NC(=S)NC1c1cccc(O)c1 (stereo unspecified) | -42.4% | 7.0%
Oc1ccc(Cl)cc1Cc1cc(Cl)ccc1O | 89.1µM*! | ?
COC(=O)C[C@](O)(CCCC(C)(C)O)C(=O)O[C@@H]1C(OC)=CC23CCCN2CCc2cc4c(cc2[C@H]13)OCO4 (stereo partly specified) | 33.3% | -17.8%
CCCCC(CC)CN=C(N)NC(N)=NCCCCCCN=C(N)NC(N)=NCC(CC)CCCC (stereo unspecified) | 56.2µM* | -49.0%
C#CCN1C(C)=C(C(=O)OC)C(c2cccc([N+](=O)[O-])c2)C(C(=O)OCC)=C1C (stereo unspecified) | 44.7µM* | 10.3%
CN(Cc1ccco1)c1ncncc1-c1ccccc1Cl | 5.2% | ?
O=C(NNCNNC(=O)c1ccncc1)c1ccncc1 | 8.9% | 6.6%
COc1cc(-c2noc(C)c2-c2ccc(N(C)C)nc2)cc(OC)c1OC | ? | -2.3%
O=C1C2CC3CC1CC(O)(C3)C2 | -22.7% | 3.2%
CC(O)[C@H]1CC[C@H]2[C@@H]3CC[C@@H]4C[C@@H](O)CC[C@]4(C)[C@H]3CC[C@]12C (stereo partly specified) | -3.0% | 19.1%
CCC(C)C(=O)OC1CC(C)C=C2C=CC(C)C(CCC3CC(O)CC(=O)O3)C21 (stereo unspecified) | 1.8% | -16.1%
COCC1CCCN(Cc2ccc3c(c2)CN(C(=O)c2cc(-c4ccccc4)n[nH]2)CCO3)C1 (stereo unspecified) | -6.1% | -14.1%
Cc1cccc(N(C)C(=S)Oc2ccc3ccccc3c2)c1 | -26.6%[56.6 µM] | 112µM*!
SMILES | EPAC2 antag | EPAC1 ag val
C=CC[N@@+]12CC[C@@]34c5ccccc5N5/C=C6/[C@H]7C[C@H]8[C@@]9(CC[N@@+]8(CC=C)C/C7=C/CO)c7ccccc7N(/C=C(/[C@@H](C[C@@H]31)/C(=C\CO)C2)[C@H]54)[C@@H]69 | -3.2%[56.6 µM] | 24.7%
COCCOC(=O)C1=C(C)NC(C)=C(C(=O)OC(C)C)C1c1cccc([N+](=O)[O-])c1 (stereo unspecified) | ? | 3.9%
CCOC(=O)C1=C(C)NC(C)=C(C(=O)OC)[C@H]1c1cccc([N+](=O)[O-])c1 | 17.8µM* | 14.7%
COC(=O)/C=C/C(C)=C/C=C/C(C)=C/C=C/C=C(C)/C=C/C=C(C)/C=C/C(=O)O | 7.2% | -31.7%
C[C@H]1C=C2C=C[C@H](C)[C@H](CC[C@@H]3C[C@@H](O)CC(=O)O3)[C@H]2[C@@H](OC(=O)[C@@H](C)CCO)C1 | 56.2µM* | -23.7%
COC(=O)C1=C(C)NC(C)=C(C(=O)O[C@@H]2CCCN(Cc3ccccc3)C2)[C@@H]1c1cccc([N+](=O)[O-])c1 | -25.4% | ?
COC(=O)C1=C(C)NC(C)=C(C(=O)OCCCN2CCC(c3ccccc3)(c3ccccc3)CC2)C1c1cccc([N+](=O)[O-])c1 (stereo unspecified) | -8.9% | 112µM*!
COc1cccc(Cn2c(=O)c(-c3cn(C)c4ccccc34)nc3cnc(N4CCNCC4)nc32)c1 | 79.4µM* | ?
